Sampled rows, rich in hits. Any-hit rate of the full collection: about 12%.
L3MBTL1 block: qHTS Assay for the Inhibitors of L3MBTL1 | Lethal(3)malignant brain tumor-like protein 1 (Homo sapiens), Q9Y468 | AlphaScreen L3MBTL1–H3K9me1 peptide binding | Potency, µM (series often up to 57.1 µM), inactives show top-dose activity, negative = inhibition, usual class: inhibitors | 230,000 tested, 0.66% active; further: on the % scale 0 is the no-effect control and ±100 the full control effect; nearly all actives have a fitted effect of over 60% in size
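First, the protein-peptide complex forms for 30 min at room temperature (L3MBTL1 50 nM, biotinylated H3K9me1 peptide 75 nM). Next, compounds are pin-transferred and incubated 30 min. Finally, AlphaScreen beads are added and read after 30 min.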
JMJD2A Tudor: qHTS Assay for Inhibitors of JMJD2A-Tudor Domain. Lysine-specific demethylase 4A (Homo sapiens), O75164. AlphaScreen JMJD2A-Tudor / H3K4me3 peptide binding. Potency, µM (series often up to 114 µM), without a hit: at the top dose activity change, negative = inhibition, usual class: inhibitors. 390,000 tested, 4.4% active. AID 504339, 2011; further: on the % scale 0 is the no-effect control and ±100 the full control effect; nearly all actives have a fitted effect of over 50% in size
BAZ2B inh: qHTS Assay for Inhibitors of BAZ2B; Bromodomain adjacent to zinc finger domain protein 2B (Homo sapiens), Q9UIF8; AlphaScreen BAZ2B-H3K14Ac peptide displacement; Potency, µM (titrated, usually from 114 µM), inactives show at the highest dose activity change, negative = inhibition, most hits filed as inhibitors; 360,000 tested, 4.4% active; further: on the % scale 0 is the no-effect control and ±100 the full control effect; nearly all actives have a fitted effect of over 60% in size
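Protein-peptide AlphaScreen: BAZ2B 50 nM, b-H3K14Ac 50 nM, 1x PBS pH 7.4 + 0.01% Tween-20. Preincubation 30 min RT; cpd 30 min RT (top 110 uM); beads 20 min RT, light-protected.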
Sfp inh: qHTS Assay for Inhibitors of Bacillus subtilis Sfp phosphopantetheinyl transferase (PPTase). 4'-phosphopantetheinyl transferase ffp (Bacillus subtilis), Q9F4F7. Biochemical Sfp PPTase activity, qHTS. Potency, µM, for inactives: largest response in the series, negative = inhibition, actives largely listed as inhibitors. 310,000 tested, 3.5% active;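 further: the enzyme is Sfp with the accession as filed and its product quenches rhodamine fluorescence; 0% = enzyme reaction without inhibitor and -100% = no enzyme wells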
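Reaction rates are the 30-min fluorescence difference (ex 525, em 598 nm) in wells containing 15 nM Sfp, 5 uM rhodamine-CoA and 12.5 uM BHQ-2-YbbR at pH 7.6 with 10 mM MgCl2.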
G9a block: qHTS Assay for Inhibitors of Histone Lysine Methyltransferase G9a; Potency, µM (titrated, usually from 102 µM), for the others: top-dose activity, negative = inhibition, usual class: inhibitors; 350,000 tested, 8.8% active; G9a H3K9 monomethylation, AlphaScreen, 2 h; Histone-lysine N-methyltransferase EHMT2 (Homo sapiens), Q96KQ7; further: on the % scale 0 is the no-effect control and ±100 the full control effect; nearly all actives have a fitted effect of over 75% in size
Target sequence (Q96KQ7 913-1193 limits assumed): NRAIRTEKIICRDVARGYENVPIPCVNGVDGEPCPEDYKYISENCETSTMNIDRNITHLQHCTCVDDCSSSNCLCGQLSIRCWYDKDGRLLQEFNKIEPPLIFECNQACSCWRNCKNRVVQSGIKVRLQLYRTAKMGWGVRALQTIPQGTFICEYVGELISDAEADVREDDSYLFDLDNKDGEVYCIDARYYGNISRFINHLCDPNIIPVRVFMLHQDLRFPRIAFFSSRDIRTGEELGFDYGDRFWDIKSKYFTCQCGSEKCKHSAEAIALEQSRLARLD
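Enzyme 20 nM + cpd, 15 min RT; add b-H3K9 pep 500 nM / SAM 20 uM; 2 h RT; anti-H3K9me1 Ab 0.5 ug/mL + SA donor / anti-rabbit acceptor beads 20 ug/mL each, 10 min; AlphaScreen read.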
HP1b binding inh: HTS for Inhibitors of HP1-beta Chromodomain Interactions with Methylated Histone Tails. Chromobox protein homolog 1 (Homo sapiens), P83916. AlphaScreen HP1-beta / biotin-H3K9me3 peptide binding. Potency, µM (top dose mostly 114 µM), inactives show at the top dose activity change, negative = inhibition, most hits filed as inhibitors. 390,000 tested, 0.56% active. AID 540317, 2011; further: nearly all actives have a fitted effect of over 70% in size
Target sequence (P83916 whole entry, looked up): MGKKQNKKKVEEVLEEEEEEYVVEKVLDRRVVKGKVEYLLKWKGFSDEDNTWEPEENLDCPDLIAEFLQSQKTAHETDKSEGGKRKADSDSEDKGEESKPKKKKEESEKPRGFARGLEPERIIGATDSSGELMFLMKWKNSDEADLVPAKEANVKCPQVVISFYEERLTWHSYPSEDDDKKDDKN
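AlphaScreen: HP1-beta (50 nM) preformed 30 min with biotin-H3(1-18)K9me3 peptide (50 nM) in PBS pH 7.4, 0.01% Tween-20. Compound added for 30 min at RT, then streptavidin donor/nickel chelate acceptor beads (10 ug/mL) for 30 min.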
The depositor's hits bear a star; ? = inconclusive; / = not tested or not shown; [ ] = another dose, or the depositor's remark. The call rests on the fitted dose curve; in most records, active means well fitted curve in the direction sought with a large enough effect; inconclusive means small, poorly fitted or top-dose-only effect, or another doubt; inactive means no such curve, though single readings can be large; an effect the other way counts as inactive or inconclusive. Potency means the concentration at half of the fitted maximal effect.

SMILES	L3MBTL1 block	JMJD2A Tudor	BAZ2B inh	Sfp inh	G9a block	HP1b binding inh
CC(=O)c1ccc(NC(=O)/C(=C\c2ccco2)NC(=O)c2ccco2)cc1	/	-28%	-1%	-9%	50µM*	18%
O=C(N/N=C1/C(=O)c2cccc3cccc1c23)c1ccc(Cl)cc1	/	35µM*	50µM*	45µM*	?	-9%
CCCCCCN=CC1=C(O)CC(C)(C)CC1=O	-1%	-5%	10%	9%	4%[2.33 µM]	51%
O=C(O)COc1ccc(/C=C/c2ccc3cccc([N+](=O)[O-])c3n2)cc1	-8%	?	56µM*	-10%	28µM*	?
O=C(Nc1cccc(F)c1)c1ccccc1-c1ccccc1	8%	-2%	19%	22%	6%	36%
CC(C)NC(=O)CSc1nc(Cc2cccs2)nc2ccccc12	1%	-31%	1%	-3%	25µM*	27%
CCN(CC)CCN(C(=O)c1ccco1)c1nc2ccc(F)cc2s1	/	-4%	3%	/	-27%[59 µM]	41%
Cc1nn(C)c(Cl)c1S(=O)(=O)N[C@@H](c1ccccc1)[C@]1(C)C[C@H]1[C@@H](C)C(=O)Nc1ccc2ccccc2c1	-10%	-18%	-25%	8%	50µM*	24%
CS(=O)(=O)Nc1ccc(-c2n[nH]c(=S)n2-c2ccccc2)cc1	/	5.6µM*	-7%	-9%	0.5µM*	26%
Cc1ccc2[nH]c(C)c(CCNC(=O)C3CCCCC3C(=O)OCC(F)(F)F)c2c1 (configuration not stated)	-19%	71µM*	?	-5%	-43%[59 µM]	-21%
Cc1c(CNC2CCCCCC2)c(C(=O)O)c(C)n1Cc1c(F)cccc1Cl	/	-24%	-11%	/	-7%[59 µM]	13%
O=C1CC(c2nc3ccccc3n2CCC2CCCCC2)CN1c1ccccc1Cl (configuration not stated)	/	-33%	?	/	-12%[59 µM]	-15%
CCN(C(=O)c1cc2c(=O)n(CC)c3ccccc3c2s1)c1cccc(C(F)(F)F)c1	/	-13%	-4%	/	4%[59 µM]	48%
Cc1ccc(S(=O)(=O)N=Nc2c(O)[nH]c3ccccc23)cc1C	/	35µM*	-35%	-1%	4.5µM*	47%
CC(=O)c1cccc(NC(=O)Cn2c(=O)oc3cc(S(=O)(=O)NC4CCCC4)ccc32)c1	/	0%	-1%	/	5%[59 µM]	48%
Cc1ccc(C(=O)Nc2nc3nc(C)cc(=O)n3[nH]2)cc1	/	?	-4%	/	12%[59 µM]	-9%
Cc1ccc(S(=O)(=O)NC(CC(N)=O)C(=O)O)cc1 (configuration not stated)	10%	?	5%	-7%	16µM*	14%
COc1ccc(Cn2ccc3nc(C)c(C(=O)N4CCN(c5ccc(F)cc5)CC4)cc3c2=O)cc1	/	-27%	-17%	/	-4%[59 µM]	26%
C=CCN(CC=C)CC(O)CN(c1cc([N+](=O)[O-])ccc1OC)S(=O)(=O)c1ccccc1 (configuration not stated)	-9%	-24%	-2%	79µM*	25%[59 µM]	3%
CCOc1cc(/C=C2\N=C(SC(C)C(N)=O)N(c3ccc(OC(F)F)cc3)C2=O)ccc1O (configuration not stated)	/	?	-34%	45µM*	?	-3%
COc1ccc(-n2nc3cc(C)c(N)c(Br)c3n2)cc1	-2%	-16%[11.4 µM]	-3%	40µM*	?	-26%
CN(C)c1nc(-c2ccccc2C(F)(F)F)nc2ccccc12	/	/	/	12%	3%[0.501 µM]	/
c1ccc(NNC2=NCCCCC2)cc1	/	-6%	0%	13%	2.5µM*	36%
CCOc1ccc(CCNS(=O)(=O)c2cc(Br)cc3c2N(C(C)=O)CC3)cc1OCC	/	-25%	0%	/	-42%[59 µM]	7%
COc1ccccc1CNc1nc2c(S(=O)(=O)c3ccc(C)c(C)c3)nnn2c2ccc(Cl)cc12	/	-9%	2%	/	6%[59 µM]	32%
SMILES	L3MBTL1 block	JMJD2A Tudor	BAZ2B inh	Sfp inh	G9a block	HP1b binding inh
COc1cc(/C=N/Nc2ccc(C(=O)O)cc2)cc(OC)c1OC	4%	-7%	-4%	14%	50µM*	45%
S=c1[nH]nc(Cc2ccc(Cl)cc2)n1-c1ccc2c(c1)OCCO2	1%	?	?	-18%	/	8%
COc1ccc(C(=O)COC(=O)c2ccccc2O)c(OC)c1	8.9µM*	?	50µM*	/	-32%[59 µM]	28%
CCOC(=O)c1c(N)n(-c2ccc(OCC)cc2)c2nc3ccccc3nc12	/	-9%	-1%	/	-22%[59 µM]	29%
COC(Cn1c2c(c3cc(C)ccc31)CCCC2NCc1ccccc1)OC (configuration not stated)	-30%	?	40µM*	-13%	45µM*	4%
Cc1cccc(C)c1OCC(=O)N1CCC(c2nc3ccccc3o2)CC1	/	5%	-1%	/	10%[59 µM]	45%
CCN(CC)S(=O)(=O)c1cccc(-c2csc(C)n2)c1	8%	7%	0%	6%	-17%[59 µM]	43%
COc1ccc(OC)c(CNc2sc3c(c2C(=O)Nc2cc(OC)ccc2OC)CCCC3)c1	/	?	22µM*	/	11µM*	-21%
NC(=O)C1CCN(C(=O)c2cccc(S(=O)(=O)N3CCc4ccccc4C3)c2)CC1	1%	0%	-18%	14%	-12%	16%
c1ccc2c(c1)nnn2Cc1nnc2sc(-c3ccc4c(c3)OCCO4)nn12	11%	-29%	-1%	18µM*	?	-36%
Cc1ccc(NC2CCCN(C(=O)C3CCCCC3)C2)cc1C (configuration not stated)	/	-35%	79µM*	6%	/	12%
O=c1c(CCc2ccccc2)nc2cnc(Oc3ccccc3)nc2n1C1CC1	/	/	/	-12%	10%[0.501 µM]	/
COc1ccc(NC(=O)CC(C)CC(=O)NCc2ccccc2)c(OC)c1 (configuration not stated)	-1%	-12%	1%	12%	20%	29%
COc1ccc(NC(=O)c2oc3c(c2C)-c2nn(Cc4ccccc4Cl)cc2CC3)cc1OC	/	-10%	0%	/	-3%[59 µM]	28%

Screening data (PubChem)
